Source: PubChem
The list is a sample of the results.
ATXN2 expr inh: reduces ATXN2 reporter expression in HEK-293 cells; HEK-293 ATXN2-luciferase reporter, luminescence, 24 h; Potency, µM (top dose mostly 57 µM), for the others: top-dose activity change, negative = inhibition, actives largely listed as inhibitors; 360,000 tested, 0.72% active; AID 1745845; note: potency is the fitted concentration of half-maximal effect; % is set by controls: 0 for no effect and ±100 for the full control effect; nearly all actives have a fitted effect of over 55% in size
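qHTS (up to 57 uM final) was run with 24 h compound exposure of reporter cells at 37 °C. Each well was multiplexed: SteadyGlo luminescence measured ATXN2-luciferase expression after a fluorogenic Gly-Phe-AFC viability readout (25 uM final).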
S2 tox: cell viability loss in ATXN counter-screen. S2 cells (HEK-293 line with an ATXN2-luciferase reporter) viability, CellTiter-Fluor protease fluorescence, 24 h. Potency, µM (titrated, usually from 56.7 µM), actives largely listed as cytotoxic. 400,000 tested, 0.49% active; note: potency is the fitted concentration of half-maximal effect; nearly all actives have a fitted effect of over 40% in size
TGFb SMAD3 inh: inhibitors of TGF-b signaling; AID 588855; Potency, µM (series often up to 46.1 µM), inactives show at the highest dose activity, negative = inhibition, hits mostly inhibitors; HepG2 CAGA-GFP TGF-b/SMAD3 reporter, GFP fluorescence, 18 h; TGF-beta stimulated, 500 pg/mL final; 410,000 tested, 1.2% active; note: potency is the fitted concentration of half-maximal effect; % is set by controls: 0 for no effect and ±100 for the full control effect; nearly all actives have a fitted effect of over 65% in size
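TGF-beta reporter screen: HEPG2 CAGA-GFP, 1% FBS, 500 pg/mL TGF-beta final, 18 h; per-cell GFP summed per well; curves fitted and categorized by class.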
Apoferritin bind: binds horse apoferritin like a general anesthetic; P02791; apoferritin/1-aminoanthracene competitive binding, fluorescence; Potency, µM (series often up to 77.5 µM), inactives show top-dose activity change, negative = displacement, usual class: inhibitors; 350,000 tested, 0.074% active; AID 485281; note: potency is the fitted concentration of half-maximal effect; % is set by controls: 0 for no effect and ±100 for the full control effect; nearly all actives have a fitted effect of over 20% in size
Target sequence (P02791 2-175 limits assumed): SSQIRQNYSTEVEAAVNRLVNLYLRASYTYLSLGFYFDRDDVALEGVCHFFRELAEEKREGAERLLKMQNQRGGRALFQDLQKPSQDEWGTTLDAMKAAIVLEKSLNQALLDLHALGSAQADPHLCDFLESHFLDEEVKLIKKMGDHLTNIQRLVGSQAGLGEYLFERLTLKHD
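10 uM apoferritin + 50% sat. 1-AMA, PBS; cpd 10 min RT; Ex380/Em535 endpoint; normalized to free probe vs complex; 4-param Hill fit; propofol titration as pos. ctrl.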
HepG2 viability: counter-screen for TGF-b inhibitors: cytotoxicity in HepG2 cells; 410,000 tested, 0.76% active; Potency, µM (highest dose often 46.1 µM), for the others: at the top dose activity change, negative = cytotoxicity, actives largely listed as cytotoxic; HepG2 CAGA-GFP viability, ATP luminescence, 18 h; note: potency is the fitted concentration of half-maximal effect
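CellTiter-Glo luminescence gave cytotoxicity after 18 hours at 37 degrees C. The cells were HepG2 CAGA-GFP in 1% FBS DMEM, stimulated with 500 pg/mL TGF-beta after compound addition. %Activity was normalised to no-cell wells (complete cell-killing) and DMSO (no toxicity), and curves were fitted and classified.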
EBOV entry S4 rt: Ebola virus entry blockers, screen 4 ratio channel | shares compounds with ATXN2 expr inh | Ebola pseudovirus entry assay, ratio channel | AC50, µM | 170 tested, 79% active; calls by dose curve
EBOV S4 blue: blocks Ebola virus entry, screen 4 blue channel readout. 170 tested, under 10 active. calls only. Ebola virus entry assay, blue channel fluorescence ratio; Channel: blue. shares compounds with ATXN2 expr inh; call rule not given here
EBOV S4 green: Ebola virus entry blockers, screen 4 green channel; shares compounds with ATXN2 expr inh; Ebola virus entry reporter assay, green fluorescence channel; Channel: green; calls only; 170 tested, under 10 active; call rule not given here
Starred values were filed as active, the others as inactive; i = inactive; ? = inconclusive; / = no result shown. Unless noted, calls come from the whole dose curve; as a rule, active = well fitted curve in the direction sought with a large enough effect; inconclusive = small, poorly fitted or top-dose-only effect, or another doubt; inactive = no such curve, though single readings can be large; an effect the other way counts as inactive or inconclusive.

SMILES	ATXN2 expr inh	S2 tox	TGFb SMAD3 inh	Apoferritin bind	HepG2 viability	others
CCCC[N+]1(C)[C@H]2CC(OC(=O)[C@H](CO)c3ccccc3)C[C@H]1[C@H]1O[C@H]12 (stereo partly specified)	4%	/	/	/	/
COc1ccc(-n2c(/C=C\c3ccccc3F)nc3ccccc3c2=O)c(OC)c1	/	/	?	-5%	-34%
Cc1ccccc1CN1CCc2nc(N3CCN(c4ccccn4)CC3)ncc2C1	-22%	?	-28%	45%	-23%
COc1ccc(-n2nnnc2C(c2cccs2)N2CCC(n3c(=O)[nH]c4ccccc43)CC2)cc1 (stereo unspecified)	?	?	?	/	-3%
COc1cc(C2c3cc4c(cc3C(OC(C)=O)[C@H]3COC(=O)C23)OCO4)cc(OC)c1OC (stereo partly specified)	/	/	/	-3%	/
C#Cc1cccc(Nc2ncnc3cc(OCCOC)c(OCCOC)cc23)c1	?	?	/	/	/	EBOV entry S4 rt=i;EBOV S4 blue=i;EBOV S4 green=i
Nc1ccc2ccc3cccc[n+]3c2c1	-23%	/	73%	i	8%
